# Experimental data reported in PubChem BioAssay (EPA / NIEHS).
# Where “and” joins values, the source holds several entries; their conditions need not be identical. Equal entries are not always repeated. More than one record can exist for a structure, and the calls need not agree. Calls of active or inactive are those of the source. The calls were made as follows: active = hit-call score of the fitted dose curve at least 0.9, where 1 is the maximum; inactive = score below 0.9.
# How the values were obtained:
# [1] = read-out: TIMP metallopeptidase inhibitor 1 (TIMP1), TIMP1 (gene 7076); test: BSK_hDFCGF_TIMP1: BioMAP Diversity Plus: hDFCGF Assay for TIMP metallopeptidase inhibitor 1 (TIMP1) Biomarker Activity (AID 2283062); details: primary human foreskin fibroblasts; actives raise or lower the signal
# Method in brief: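 ELISA readout of TIMP-1 from human dermal foreskin fibroblast cultures 24 h post-dosing. Curves were fitted in both directions against DMSO baseline, with SRB total-protein staining in parallel cultures as a cytotoxicity check.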
# [2] = read-out: Monokine induced gamma interferon (MIG), CXCL9 (gene 4283); test: BSK_hDFCGF_MIG: BioMAP Diversity Plus: hDFCGF Assay for Monokine induced gamma interferon (MIG) Biomarker Activity (AID 2283063); details: primary human foreskin fibroblasts; actives raise or lower the signal
# Method in brief: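 Fibroblasts (human foreskin, primary) dosed, 24 h, MIG by ELISA; fit bidirectional vs DMSO.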
# [3] = read-out: Matrix Metallopeptidase 1 (MMP1), MMP1 (gene 4312); test: BSK_hDFCGF_MMP1: BioMAP Diversity Plus: hDFCGF Assay for Matrix Metallopeptidase 1 (MMP1) Biomarker Activity (AID 2283064); details: primary human foreskin fibroblasts; actives raise or lower the signal
# Method in brief: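 MMP1 levels quantified by ELISA 24 h after dosing human dermal fibroblast cultures, with parallel SRB total-protein staining for overt cytotoxicity. Data fitted in both directions against DMSO baseline.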
# [4] = read-out: Vascular cell adhesion molecule 1 (VCAM1), VCAM1 (gene 7412); test: BSK_hDFCGF_VCAM1: BioMAP Diversity Plus: hDFCGF Assay for Vascular cell adhesion molecule 1 (VCAM1) Biomarker Activity (AID 2283065); details: primary human foreskin fibroblasts; actives raise or lower the signal;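 as to AC50: VCAM-1 protein level quantified by ELISA after 24 h chemical exposure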
# Method in brief: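 ELISA read-out of VCAM-1 on human skin fibroblasts, 24 h post-dose; gain or loss of signal fitted bidirectionally against DMSO baseline.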
# [5] = read-out: Plasminogen activator inhibitor-1 (PAI1), SERPINE1 (gene 5054); test: BSK_hDFCGF_PAI1: BioMAP Diversity Plus: hDFCGF Assay for Plasminogen activator inhibitor-1 (PAI1) Biomarker Activity (AID 2283066); details: primary human foreskin fibroblasts; actives raise or lower the signal
# Method in brief: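 Fibroblasts from human foreskin were treated with test chemical. After 24 h, PAI-1 was measured by ELISA. Activity was fitted in both directions relative to DMSO.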
# [6] = read-out: Intercellular Adhesion Molecule 1 (ICAM1), ICAM1 (gene 3383); test: BSK_KF3CT_ICAM1: BioMAP Diversity Plus: KF3CT Assay for Intercellular Adhesion Molecule 1 (ICAM1) Biomarker Activity (AID 2283067); details: primary human keratinocytes with fibroblasts; actives raise or lower the signal
# Method in brief: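 ELISA readout of ICAM-1; KF3CT human skin co-culture (keratinocytes + foreskin fibroblasts), 24 h post-dose; gain/loss fit vs DMSO baseline.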
# [7] = read-out: Interferon-gamma inducible Protein 10 (IP10), CXCL10 (gene 3627); test: BSK_KF3CT_IP10: BioMAP Diversity Plus: KF3CT Assay for Interferon-gamma inducible Protein 10 (IP10) Biomarker Activity (AID 2283068); details: primary human keratinocytes with fibroblasts; actives raise or lower the signal
# Method in brief: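 In a primary skin co-culture of keratinocytes and fibroblasts, IP-10 is quantified by ELISA at 24 h after dosing. SRB staining of parallel wells monitors overt toxicity. Curves are fitted both directions against DMSO.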
# [8] = BSK_KF3CT_SRB: Viability Assessment in the BioMAP Diversity Plus: KF3CT Assay (AID 2283069); details: primary human keratinocytes with fibroblasts;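 also: total protein by sulforhodamine B staining as a cytotoxicity measure; read 24 h after compound addition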
# Method in brief: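 Cytotoxicity was gauged by SRB staining (0.1% SRB, 10% TCA fixation, 560 nm) of parallel cultures at 24 h. The cells were primary human skin keratinocytes co-cultured with fibroblasts, and activity was fitted in both directions against DMSO.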
# [9] = read-out: Interleukin-1 alpha (IL1a), IL1A (gene 3552); test: BSK_KF3CT_IL1a: BioMAP Diversity Plus: KF3CT Assay for Interleukin-1 alpha (IL1a) Biomarker Activity (AID 2283070); details: primary human keratinocytes with fibroblasts; actives raise or lower the signal
# Method in brief: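 IL-1a was detected by ELISA 24 h after chemical treatment of a co-culture of human skin keratinocytes and foreskin fibroblasts. Gain or loss of signal was fitted against the DMSO baseline.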
# [10] = read-out: TIMP metallopeptidase inhibitor 2 (TIMP2), TIMP2 (gene 7077); test: BSK_KF3CT_TIMP2: BioMAP Diversity Plus: KF3CT Assay for TIMP metallopeptidase inhibitor 2 (TIMP2) Biomarker Activity (AID 2283071); details: primary human keratinocytes with fibroblasts; actives raise or lower the signal
# Method in brief: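 Chemicals were dosed onto human skin primary co-cultures of keratinocytes and foreskin fibroblasts, and TIMP-2 was measured by ELISA after 24 hours. Activity in either direction was fitted relative to DMSO.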
# [11] = read-out: Transforming growth factor beta 1 (TGFb1), TGFB1 (gene 7040); test: BSK_KF3CT_TGFb1: BioMAP Diversity Plus: KF3CT Assay for Transforming growth factor beta 1 (TGFb1) Biomarker Activity (AID 2283072); details: primary human keratinocytes with fibroblasts; actives raise or lower the signal
# Method in brief: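 KF3CT co-culture (keratinocytes + fibroblasts), 24 h exposure → TGF-b1 ELISA → bidirectional fit, DMSO = baseline. Parallel SRB total-protein staining (0.1% SRB, 10% TCA fixation, 560 nm) for cytotoxicity.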
# [12] = read-out: C-C motif chemokine 2 (Homo sapiens) (UniProt P13500); test: BSK_KF3CT_MCP1: BioMAP Diversity Plus: KF3CT Assay for Monocyte Chemoattractant Protein 1 (MCP1/CCL2) Biomarker Activity (AID 2283073); details: primary human keratinocytes with fibroblasts; actives raise or lower the signal
# Method in brief: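 KF3CT skin co-culture (keratinocytes/foreskin fibroblasts), 24 h post-dose; MCP-1 by ELISA; gain/loss of signal fit bidirectionally vs DMSO baseline.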
# [13] = read-out: Matrix Metallopeptidase 9 (MMP9), MMP9 (gene 4318); test: BSK_KF3CT_MMP9: BioMAP Diversity Plus: KF3CT Assay for Matrix Metallopeptidase 9 (MMP9) Biomarker Activity (AID 2283074); details: primary human keratinocytes with fibroblasts; actives raise or lower the signal;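 as to AC50: MMP9 protein level quantified by ELISA in the co-culture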
# Method in brief: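 MMP-9 quantified by ELISA after 24 h chemical treatment of primary human skin keratinocyte/fibroblast co-cultures; gain or loss fitted against DMSO, with parallel SRB staining (0.1% SRB, 560 nm) for overt cytotoxicity.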
# CD40, CD40 (gene 958) = test: BSK_LPS_CD40: BioMAP Diversity Plus: LPS Assay for CD40 Biomarker Activity (AID 2283076); details: primary human HUVEC with PBMC; actives raise or lower the signal
# Method in brief: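 ELISA readout of CD40 in HUVEC/PBMC co-culture (BSK_LPS system), 24 h post-dosing; bidirectional curve fit, DMSO baseline; parallel SRB total-protein staining for cytotoxicity.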
# [14] = read-out: E-selectin (Homo sapiens) (UniProt P16581); test: BSK_LPS_Eselectin: BioMAP Diversity Plus: LPS Assay for Eselectin Biomarker Activity (AID 2283077); details: primary human HUVEC with PBMC; actives raise or lower the signal
# Method in brief: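 ELISA readout of E-selectin, 24 h post-dose, HUVEC + PBMC co-culture (LPS system). Gain or loss of signal vs DMSO baseline, bidirectional fit.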
# [15] = read-out: Interleukin-8 (IL8), CXCL8 (gene 3576); test: BSK_LPS_IL8: BioMAP Diversity Plus: LPS Assay for Interleukin-8 (IL8) Biomarker Activity (AID 2283078); details: primary human HUVEC with PBMC; actives raise or lower the signal
# Method in brief: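 HUVEC + PBMC co-culture, LPS-activated; test chemicals dosed, IL-8 read by ELISA at 24 h. Bidirectional curve fit vs DMSO baseline (gain or loss of signal).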
# [16] = BSK_LPS_SRB: Viability Assessment in the BioMAP Diversity Plus: LPS Assay (AID 2283079); details: primary human HUVEC with PBMC;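 also: total protein by sulforhodamine B absorbance as a cytotoxicity measure; measured one day after compound addition; fitted in both directions against DMSO so loss or gain of signal counts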
# Method in brief: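 HUVEC + PBMC co-culture, LPS-stimulated; compound 24 h. 10% TCA fix, 0.1% SRB stain, A560. Bidirectional fit vs DMSO.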
# [17] = read-out: Interleukin-1 alpha (IL1a), IL1A (gene 3552); test: BSK_LPS_IL1a: BioMAP Diversity Plus: LPS Assay for Interleukin-1 alpha (IL1a) Biomarker Activity (AID 2283080); details: primary human HUVEC with PBMC; actives raise or lower the signal
# Method in brief: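 HUVEC/PBMC co-culture, LPS system; 24 h after dosing; IL-1a by ELISA; gain or loss of signal fitted bidirectionally vs DMSO baseline.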
# [18] = read-out: Monocyte Chemoattractant Protein-1 (MCP1), CCL2 (gene 6347); test: BSK_LPS_MCP1: BioMAP Diversity Plus: LPS Assay for Monocyte Chemoattractant Protein-1 (MCP1) Biomarker Activity (AID 2283081); details: primary human HUVEC with PBMC; actives raise or lower the signal;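 as to AC50: secreted MCP-1 protein quantified by ELISA in culture supernatant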
# Method in brief: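 ELISA read-out of MCP-1 after 24 h chemical dosing of a human umbilical vein endothelial cell/peripheral blood mononuclear cell co-culture stimulated with LPS. Gain or loss of signal fitted relative to DMSO controls.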
# [19] = read-out: urokinase plasminogen activator (uPA), PLAU (gene 5328); test: BSK_KF3CT_uPA: BioMAP Diversity Plus: KF3CT Assay for urokinase plasminogen activator (uPA) Biomarker Activity (AID 2283075); details: primary human keratinocytes with fibroblasts; actives raise or lower the signal
# Method in brief: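 ELISA read-out of uPA 24 h after dosing human skin keratinocytes co-cultured with foreskin fibroblasts. Signal change fitted both ways relative to DMSO; sulforhodamine B on parallel cultures marks overt cytotoxicity.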
# Chain of E-selectin (Homo sapiens) (P16581 whole entry, looked up): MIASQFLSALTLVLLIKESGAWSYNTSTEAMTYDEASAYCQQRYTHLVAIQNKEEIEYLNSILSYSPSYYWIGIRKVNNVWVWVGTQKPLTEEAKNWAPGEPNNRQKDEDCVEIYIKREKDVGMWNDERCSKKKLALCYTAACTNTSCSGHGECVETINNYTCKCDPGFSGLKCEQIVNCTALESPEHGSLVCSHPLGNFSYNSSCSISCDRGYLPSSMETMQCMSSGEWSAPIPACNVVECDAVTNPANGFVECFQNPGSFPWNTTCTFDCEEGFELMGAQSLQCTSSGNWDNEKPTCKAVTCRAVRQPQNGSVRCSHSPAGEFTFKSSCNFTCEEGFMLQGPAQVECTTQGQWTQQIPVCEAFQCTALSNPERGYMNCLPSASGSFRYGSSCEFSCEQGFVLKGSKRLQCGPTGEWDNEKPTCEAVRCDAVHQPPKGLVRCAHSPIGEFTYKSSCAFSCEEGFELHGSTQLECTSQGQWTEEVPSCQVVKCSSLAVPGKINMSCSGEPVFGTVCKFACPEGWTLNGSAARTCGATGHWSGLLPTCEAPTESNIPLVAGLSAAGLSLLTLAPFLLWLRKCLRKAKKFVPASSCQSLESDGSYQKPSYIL
smiles,measurement,setting,value
OCCN1CN(CCO)CN(CCO)C1,outcome,[1],inactive
same,AC50,[2],20 µM (active)
same,outcome,[3],inactive
same,AC50,[4],15.5 µM (active)
same,outcome,[5],inactive
same,AC50,[6],20 µM (active)
same,outcome,[7],inactive
same,outcome,[8],inactive
same,AC50,[9],5.9 µM (active)
same,outcome,[10],inactive
same,AC50,[11],3.97 µM (active)
same,outcome,[12],inactive
same,outcome,[13],inactive
same,AC50,"CD40, CD40 (gene 958)",36 µM (active)
same,AC50,[14],29.9 µM (active)
same,AC50,[15],28.2 µM (active)
same,outcome,[16],inactive
same,AC50,[17],31.4 µM (active)
same,AC50,[18],13.1 µM (active)
OCC(F)(F)C(F)(F)C(F)(F)C(F)(F)C(F)(F)C(F)(F)C(F)(F)C(F)(F)C(F)(F)C(F)(F)C(F)(F)F,outcome,[1],inactive
same,outcome,[2],inactive
same,outcome,[3],inactive
same,AC50,[4],0.189 µM (active)
same,outcome,[4],inactive
same,outcome,[5],inactive
same,outcome,[7],inactive
same,outcome,[8],inactive
same,outcome,[9],inactive
same,outcome,[10],inactive
same,outcome,[12],inactive
same,outcome,[13],inactive
same,outcome,[19],inactive
same,outcome,"CD40, CD40 (gene 958)",inactive
same,outcome,[14],inactive
same,outcome,[15],inactive
same,outcome,[16],inactive
same,AC50,[17],186 nM (active) and 202 nM (active)
same,outcome,[18],inactive
O=S(=O)(O)C(F)(F)C(F)(F)C(F)(F)C(F)(F)C(F)(F)C(F)(F)C(F)(F)C(F)(F)C(F)(F)C(F)(F)F,AC50,[1],11.5 µM (active)
same,outcome,[1],inactive
same,outcome,[2],inactive
same,outcome,[3],inactive
same,AC50,[4],0.201 µM (active)
same,outcome,[4],inactive
same,outcome,[5],inactive
same,AC50,[6],6.49 µM (active) and 3.75 µM (active)
same,outcome,[7],inactive
same,outcome,[8],inactive
same,outcome,[9],inactive
same,outcome,[10],inactive
same,outcome,[12],inactive
same,AC50,[13],11.9 µM (active) and 5.3 µM (active)
same,AC50,"CD40, CD40 (gene 958)",13.3 µM (active) and 16.5 µM (active)
same,AC50,[14],24.7 µM (active) and 768 nM (active)
same,AC50,[15],23.4 µM (active) and 20.3 µM (active)
same,outcome,[16],inactive
same,AC50,[17],19.4 µM (active)
same,outcome,[17],inactive
same,AC50,[18],6.6 µM (active)
same,outcome,[18],inactive
